Source: the supplement of paper PMC3545927
This is one part of the list. The hit rate among all sequences tested is not known here.

Target: furin, P09958
Assay: furin cleavage Z-score vs untreated control; higher = more cleavage, active = 3.5 or more, inactive = 1 or less, 8 variable residues between constant flanks
Method in brief: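 Sequencing of released DNA, tagged with adapters by PCR, gave read counts used as abundance. That DNA was freed when purified furin cut N-terminally bead-bound 8-mer peptides fused to a cDNA oligonucleotide, in 0.01 ml reactions at 1:10 enzyme:substrate in 50 mM HEPES pH 7.5 with CaCl2 and NaCl, lasting 7.5, 15 or 30 min. The cleavage Z-score was the lowess-adjusted log count versus furin-free reactions, scaled by median absolute deviation.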

Sequence of furin, P09958 (P09958 whole entry): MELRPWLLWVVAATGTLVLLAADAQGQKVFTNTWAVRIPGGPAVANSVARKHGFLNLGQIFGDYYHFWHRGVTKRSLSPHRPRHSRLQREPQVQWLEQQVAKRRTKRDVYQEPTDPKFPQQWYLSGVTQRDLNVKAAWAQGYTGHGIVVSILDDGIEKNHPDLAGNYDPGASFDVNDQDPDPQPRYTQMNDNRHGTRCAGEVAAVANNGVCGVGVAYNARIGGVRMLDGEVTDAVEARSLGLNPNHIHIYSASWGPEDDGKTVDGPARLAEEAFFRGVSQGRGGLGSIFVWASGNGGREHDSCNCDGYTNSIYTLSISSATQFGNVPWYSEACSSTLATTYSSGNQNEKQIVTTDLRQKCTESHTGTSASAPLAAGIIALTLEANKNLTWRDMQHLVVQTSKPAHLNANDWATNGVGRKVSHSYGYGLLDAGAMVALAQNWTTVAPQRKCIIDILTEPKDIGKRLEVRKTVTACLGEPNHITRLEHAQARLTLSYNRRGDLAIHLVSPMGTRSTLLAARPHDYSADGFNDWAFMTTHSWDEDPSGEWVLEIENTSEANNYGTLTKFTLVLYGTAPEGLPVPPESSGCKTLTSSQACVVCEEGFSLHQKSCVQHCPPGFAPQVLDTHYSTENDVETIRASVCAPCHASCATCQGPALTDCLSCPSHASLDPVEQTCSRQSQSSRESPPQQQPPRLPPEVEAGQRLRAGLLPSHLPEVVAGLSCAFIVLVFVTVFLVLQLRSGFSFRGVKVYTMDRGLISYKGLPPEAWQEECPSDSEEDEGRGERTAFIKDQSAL

Sequence | furin cleavage Z-score (7.5 min) | furin cleavage Z-score (15 min) | furin cleavage Z-score (30 min)
CAPLTDFDQGAGNASASA [HC391] | -0.36 (inactive) | -0.0198 (inactive) | -2.39 (inactive)
CAVLAGIAYFAGNASASA [HC338] | -0.161 (inactive) | 0.738 (inactive) | -0.272 (inactive)
CAEHTTPCSGAGNASASA [HC1975] | -1.73 (inactive) | -1.12 (inactive) | 0.179 (inactive)
CATYPCSGSWAGNASASA [HC1849] | -0.56 (inactive) | -0.736 (inactive) | -0.826 (inactive)
CARYRRHGTHAGNASASA [FS-1942] | 3.5 | 5.79 (active) | 6.5 (active)
CARYRRGFIHAGNASASA [FS-1810] | 1.59 | 3.75 (active) | 4.82 (active)
CARYRRWMKNAGNASASA [FS-2321] | -1.37 (inactive) | -0.188 (inactive) | 2.73
CARPWRPAEGAGNASASA [FS-2442] | -1.33 (inactive) | -0.417 (inactive) | 0.551 (inactive)
CARYRRVAEGAGNASASA [FS-1980] | 3.4 | 4.71 (active) | 4.58 (active)
CARLRRLAEGAGNASASA [FS-2715] | -0.759 (inactive) | -0.389 (inactive) | -0.211 (inactive)
CARYRRVITVAGNASASA [FS-1844] | -0.325 (inactive) | -0.579 (inactive) | 0.939 (inactive)
CAGLQDCTMLAGNASASA [HC1524] | 1.18 | 0.431 (inactive) | 0.816 (inactive)
CASCTTPCSGAGNASASA [HC1957] | 0.117 (inactive) | -0.946 (inactive) | 0.203 (inactive)
CARLYVGGPLAGNASASA [HC1500] | -0.16 (inactive) | 0.662 (inactive) | 0.78 (inactive)
CATGALVTPCAGNASASA [HC1374] | 1.46 | -0.486 (inactive) | -0.745 (inactive)
CAIQARAKRVAGNASASA [FS-256] | 4.63 (active) | 3.93 (active) | 4.73 (active)
CAICQRVKRVAGNASASA [FS-1633] | 0.73 (inactive) | -0.331 (inactive) | 1.69
CADELAAKLVAGNASASA [HC861] | -0.523 (inactive) | 0.896 (inactive) | 0.946 (inactive)
CASLLRHHNLAGNASASA [HC1385] | -0.346 (inactive) | 0.336 (inactive) | 0.383 (inactive)
CAYSHRWKRNAGNASASA [FS-112] | 7.46 (active) | 8.5 (active) | 7.17 (active)
CAVDIRLKRVAGNASASA [FS-148] | 0.517 (inactive) | 1.34 | 1.54
CALNERLKRVAGNASASA [FS-53] | 2.86 | 3.12 | 3.89 (active)
CARLLRHKRMAGNASASA [FS-188] | 8.79 (active) | 8.2 (active) | 6.11 (active)
CAVVICESAGAGNASASA [HC1531] | 0.204 (inactive) | -0.473 (inactive) | 1.4
CAEVVTSNWVAGNASASA [HC2221] | -0.745 (inactive) | -1.12 (inactive) | -0.494 (inactive)
CASPITYSTYAGNASASA [HC805] | 0.448 (inactive) | 0.103 (inactive) | -0.462 (inactive)
CADVVVVATDAGNASASA [HC876] | -1.44 (inactive) | -0.376 (inactive) | -0.463 (inactive)
